Holding throughout (assay): NCI-60 one-dose screen, 48 h (100 = growth as untreated, 0 = no growth, -100 = all killed)
In one experiment the test system is SR leukemia. To be noted: 10 µM unless noted.
The test system of another experiment is RPMI-8226 leukemia. To be noted: 10 µM.
Another experiment has as its system OVCAR-8 ovarian. Conditions: 10 µM unless noted.
The test system of a further experiment is OVCAR-5 ovarian. Conditions: 10 µM unless noted.
In the next experiment the test system is OVCAR-4 ovarian. To be noted: 10 µM unless noted.
The test system of another experiment is SK-OV-3 ovarian. To be noted: 10 µM.
In the next experiment the test system is IGROV1 ovarian. Conditions: 10 µM unless noted.
The subject of a further experiment is OVCAR-3 ovarian. To be noted: 10 µM unless noted.
Another experiment has as its system HS 578T breast. Conditions: 10 µM unless noted.
The next experiment has as its system NCI/ADR-RES ovarian. Conditions: 10 µM unless noted.
The next experiment deals with BT-549 breast. To be noted: 10 µM unless noted.
The next experiment deals with MDA-MB-435 melanoma. Conditions: 10 µM unless noted.
For another experiment, the system named is SW-620 colon. Conditions: 10 µM unless noted.
For a further experiment, the system named is MCF7 breast. To be noted: 10 µM unless noted.
Another experiment concerns HCT-116 colon. Conditions: 10 µM unless noted.
The test system of a further experiment is HCC-2998 colon. To be noted: 10 µM unless noted.
In the next experiment the test system is KM12 colon. To be noted: 10 µM unless noted.
The next experiment has as its system T-47D breast. To be noted: 10 µM.

The results in this text go back to PubChem BioAssay (NCI).

Each structure is given as a SMILES string. Compounds without any hit were thinned out: in the full panel of roughly 83,000, 20% have a hit.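 Activity criterion: percent growth below 10, measured after cells in 96-well plates were exposed to a single compound concentration for 48 hours.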 Unmarked numbers belong to inactive results. Active and inactive are the calls of the source.

On to `O=S(=O)(OCCO)c1ccccc1`, for which the growth in the experiment with SR leukemia is 100%; in the experiment with RPMI-8226 leukemia, 103%; in the experiment on OVCAR-8 ovarian, 90.6%; with OVCAR-5 ovarian, 92%; in the experiment with OVCAR-4 ovarian, 109%; with SK-OV-3 ovarian, 109%. The growth was 113% in the experiment on IGROV1 ovarian; 112% in the experiment on OVCAR-3 ovarian; 108% in the experiment on HS 578T breast; 102% in the experiment with NCI/ADR-RES ovarian; 105% in the experiment with BT-549 breast; 98.2% with MDA-MB-435 melanoma. The growth in the experiment with SW-620 colon was 101%; in the experiment on MCF7 breast it was 94.9%; in the experiment with HCT-116 colon it was 104%; in the experiment on HCC-2998 colon, 113%; in the experiment on KM12 colon it was 103%.
For the compound `Cn1c2ccccc2c2nn(C(=O)c3ccccc3)c(=O)nc21`, the growth in the experiment with SR leukemia was 93.7%; with RPMI-8226 leukemia, 98.7%; with OVCAR-8 ovarian, 117%; with OVCAR-5 ovarian, 101%; in the experiment with OVCAR-4 ovarian it was 125%; with SK-OV-3 ovarian, 116%. In addition, the growth in the experiment on IGROV1 ovarian was 101%; in the experiment with OVCAR-3 ovarian, 122%; with HS 578T breast, 105%; in the experiment on NCI/ADR-RES ovarian, 110%; in the experiment with BT-549 breast, 114%; in the experiment on MDA-MB-435 melanoma, 105%. Moreover, the growth in the experiment on SW-620 colon was 100%; in the experiment with MCF7 breast, 101%; in the experiment on HCT-116 colon, 109%; in the experiment on HCC-2998 colon, 107%; with KM12 colon, 106%.
Regarding `Cc1ccc(S(=O)(=O)N2CCc3ccc(O)c4c3C2Cc2cc(Cl)ccc2-4)cc1` (centres undefined), the growth with SR leukemia was 18.9%; with RPMI-8226 leukemia, 93.8%; in the experiment with OVCAR-8 ovarian it was 75.4%; in the experiment with OVCAR-5 ovarian it was 99%; with OVCAR-4 ovarian, 70.3%; in the experiment with SK-OV-3 ovarian it was 70%. The growth is 57.6% in the experiment on IGROV1 ovarian; -3.87% (active) with OVCAR-3 ovarian; 62.8% in the experiment with HS 578T breast; 42.6% with NCI/ADR-RES ovarian; 65.4% in the experiment with T-47D breast; 8.9% (active) with MDA-MB-435 melanoma. For the same compound, the growth is 33.1% in the experiment with SW-620 colon, 23.3% in the experiment with MCF7 breast, 70.9% in the experiment with HCT-116 colon and 30.8% in the experiment with KM12 colon.
Consider `Cc1ccc(C(=O)Nc2ccccc2N)cc1`, for which the growth with SR leukemia was 68%; in the experiment with RPMI-8226 leukemia, 15%; in the experiment with OVCAR-8 ovarian, 59.5%; with OVCAR-5 ovarian, 51.1%; in the experiment with OVCAR-4 ovarian, 99.5%; in the experiment with SK-OV-3 ovarian it was 92.9%. For the same compound, the growth in the experiment with IGROV1 ovarian is 70.1%; in the experiment on OVCAR-3 ovarian it was 90.8%; with HS 578T breast, 71.4%; in the experiment on NCI/ADR-RES ovarian it was 44.2%; with BT-549 breast, 61.5%; with MDA-MB-435 melanoma, 68.3%. Besides, the growth in the experiment with SW-620 colon is 60%; in the experiment with MCF7 breast it was 74.8%; in the experiment on HCT-116 colon, 62.9%; in the experiment on HCC-2998 colon, 77.1%; in the experiment with KM12 colon, 87.4%.
Consider `COc1ccc(Sc2ccc3[nH]c(=O)nc(N)c3c2)cc1`, for which the growth in the experiment with SR leukemia was 87.1%; in the experiment on RPMI-8226 leukemia, 104%; in the experiment with OVCAR-8 ovarian, 98%; in the experiment with OVCAR-5 ovarian, 100%; in the experiment with OVCAR-4 ovarian it was 99.7%; with SK-OV-3 ovarian it was 104%. The growth in the experiment with IGROV1 ovarian is 109%; with OVCAR-3 ovarian, 115%; with HS 578T breast, 106%; with NCI/ADR-RES ovarian, 103%; with T-47D breast, 94.3%; in the experiment with MDA-MB-435 melanoma it was 99.8%. Also, the growth in the experiment with SW-620 colon was 101%; in the experiment on MCF7 breast, 100%; with HCT-116 colon, 99.9%; in the experiment with KM12 colon it was 108%.
Regarding `COC(=O)c1ccc(C(=O)Nc2ccccc2N)cc1`, the growth with SR leukemia was 67.1%; in the experiment on RPMI-8226 leukemia, 12.6%; with OVCAR-8 ovarian, 56.9%; with OVCAR-5 ovarian, 53.4%; in the experiment with OVCAR-4 ovarian, 96.2%; with SK-OV-3 ovarian, 92.6%. In addition, the growth is 74.7% in the experiment on IGROV1 ovarian; 87.5% in the experiment on OVCAR-3 ovarian; 75% with HS 578T breast; 53.1% with NCI/ADR-RES ovarian; 60% with BT-549 breast; 77.7% in the experiment with MDA-MB-435 melanoma. The growth in the experiment on SW-620 colon was 72.3%; in the experiment on MCF7 breast it was 69.2%; in the experiment on HCT-116 colon, 75.4%; in the experiment on HCC-2998 colon it was 85.8%; in the experiment with KM12 colon, 86.3%.
On to `COc1ccccc1-n1c(SCc2cc(OC)c(OC)c(OC)c2)nc2ccc(Cl)cc2c1=O`, for which the growth in the experiment with SR leukemia is 16.1%; in the experiment with RPMI-8226 leukemia it was 17.4%; in the experiment on OVCAR-8 ovarian, 55.3%; with OVCAR-5 ovarian, 53.3%; with OVCAR-4 ovarian it was 63%; in the experiment on SK-OV-3 ovarian, 59.5%. The growth with IGROV1 ovarian is 47.7%; in the experiment with OVCAR-3 ovarian, 0.54% (active); with HS 578T breast it was 39.6%; in the experiment with NCI/ADR-RES ovarian it was 20.2%; with BT-549 breast, 39.5%; in the experiment with MDA-MB-435 melanoma it was -34.2% (active). Besides, the growth with SW-620 colon is 16.9%; in the experiment on MCF7 breast, 15.6%; in the experiment on HCT-116 colon it was 21.1%; in the experiment with HCC-2998 colon it was 56.9%.
Turning to `FC(F)(F)c1cc(CNc2nc(Cl)ncc2Br)cc(C(F)(F)F)c1`, the growth with SR leukemia is 38.2%; in the experiment on RPMI-8226 leukemia, 70.9%; with OVCAR-8 ovarian, 91.5%; in the experiment on OVCAR-5 ovarian it was 96.6%; in the experiment with OVCAR-4 ovarian it was 98.5%; in the experiment on SK-OV-3 ovarian, 81.1%. Further, the growth in the experiment on IGROV1 ovarian was 75%; with OVCAR-3 ovarian, 85.6%; in the experiment on HS 578T breast, 54.5%; in the experiment with NCI/ADR-RES ovarian, 92.7%; with MDA-MB-435 melanoma, 45.9%; in the experiment on SW-620 colon, 103%. For the same compound, the growth with MCF7 breast was 93.3%; with HCT-116 colon, 96.1%; in the experiment with HCC-2998 colon, 97.8%; in the experiment with KM12 colon, 71.2%.
As for `CC(C)OC1=C(Cl)C(=O)c2ccccc2C1=O`, the growth in the experiment with SR leukemia is 9.89% (active); with RPMI-8226 leukemia, 24.5%; with OVCAR-8 ovarian, 75.9%; in the experiment on OVCAR-5 ovarian, 101%; in the experiment on OVCAR-4 ovarian, 71.9%; in the experiment with SK-OV-3 ovarian it was 103%. The growth in the experiment on IGROV1 ovarian is 99.1%; in the experiment with OVCAR-3 ovarian, 78%; with HS 578T breast, 81.5%; in the experiment on NCI/ADR-RES ovarian it was 87.2%; in the experiment with BT-549 breast it was 59.7%; in the experiment on MDA-MB-435 melanoma, 97.3%. The growth in the experiment on SW-620 colon is 56.6%; with MCF7 breast, 73.2%; with HCT-116 colon it was 39.4%; with KM12 colon, 41.2%.
For the compound `NC(=O)c1nc2c([nH]c1=O)CCCC2`, the growth with SR leukemia was 100%; in the experiment on RPMI-8226 leukemia, 96.5%; in the experiment with OVCAR-8 ovarian, 106%; in the experiment with OVCAR-5 ovarian it was 117%; in the experiment on OVCAR-4 ovarian, 109%; in the experiment with SK-OV-3 ovarian it was 94.7%. The growth in the experiment with IGROV1 ovarian was 115%; with OVCAR-3 ovarian, 108%; in the experiment with HS 578T breast, 109%; in the experiment with NCI/ADR-RES ovarian, 105%; in the experiment on BT-549 breast, 115%; in the experiment with MDA-MB-435 melanoma it was 113%. Also, the growth in the experiment with SW-620 colon was 101%; in the experiment on MCF7 breast, 98.7%; in the experiment with HCT-116 colon, 109%; in the experiment on KM12 colon, 98.8%.
